Data reported in PubChem BioAssay.
Calls of active or inactive are those of the source.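 The calls were made as follows: active = normalized viability below 100% at a tested concentration; inactive = the rest.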

test: ovarian cancer cell viability with rucaparib, profiling panel, oncology-focused library, rucaparib conditional (AID 1508598); details: patient-derived ovarian cancer cells, CellTiter-Glo viability, 144 h; at 1.25 µM; OCI-C5x cells; without rucaparib; stronger effect = lower value

Compound | viability
CCOC(=O)NCCCC(=O)NCCc1ccccc1 | 111% (inactive)
C[C@@]1(c2nc3c(C(N)=O)cccc3[nH]2)CCCN1 | 108% (inactive)
Cc1ccc(NC(=O)c2ccc(CN3CCN(C)CC3)cc2)cc1Nc1nc(-c2cccnc2)cs1 | 130% (inactive)
C[C@]12CC[C@H]3c4ccc(O)cc4CC[C@H]3[C@@H]1CCC2=O | 63.5% (active)
O=C(NCC1(c2nc(-c3ccccc3)cs2)CCOCC1)c1cccc(-c2noc(C(F)(F)F)n2)c1 | 117% (inactive)

same assay, conditions: patient-derived ovarian cancer cells, CellTiter-Glo viability, 144 h; at 1.25 µM; OCI-P5x cells; with rucaparib 20 µM; stronger effect = lower value; 100% = cells with rucaparib alone

Compound | viability
CCOC(=O)NCCCC(=O)NCCc1ccccc1 | 89.5% (active)
C[C@@]1(c2nc3c(C(N)=O)cccc3[nH]2)CCCN1 | 90% (active)
Cc1ccc(NC(=O)c2ccc(CN3CCN(C)CC3)cc2)cc1Nc1nc(-c2cccnc2)cs1 | 91.9% (active)
C[C@]12CC[C@H]3c4ccc(O)cc4CC[C@H]3[C@@H]1CCC2=O | 65% (active)
O=C(NCC1(c2nc(-c3ccccc3)cs2)CCOCC1)c1cccc(-c2noc(C(F)(F)F)n2)c1 | 88.1% (active)

same assay, conditions: patient-derived ovarian cancer cells, CellTiter-Glo viability, 144 h; at 1.25 µM; OCI-P5x cells; without rucaparib; stronger effect = lower value

Compound | viability
CCOC(=O)NCCCC(=O)NCCc1ccccc1 | 99.1% (active)
C[C@@]1(c2nc3c(C(N)=O)cccc3[nH]2)CCCN1 | 87.4% (active)
Cc1ccc(NC(=O)c2ccc(CN3CCN(C)CC3)cc2)cc1Nc1nc(-c2cccnc2)cs1 | 87.9% (active)
C[C@]12CC[C@H]3c4ccc(O)cc4CC[C@H]3[C@@H]1CCC2=O | 29.9% (active)
O=C(NCC1(c2nc(-c3ccccc3)cs2)CCOCC1)c1cccc(-c2noc(C(F)(F)F)n2)c1 | 89.8% (active)

same assay, conditions: patient-derived ovarian cancer cells, CellTiter-Glo viability, 144 h; at 5 µM; OCI-C5x cells; with rucaparib 10 µM; stronger effect = lower value; 100% = cells with rucaparib alone

Compound | viability
CCOC(=O)NCCCC(=O)NCCc1ccccc1 | 116% (inactive)
C[C@@]1(c2nc3c(C(N)=O)cccc3[nH]2)CCCN1 | 123% (inactive)
Cc1ccc(NC(=O)c2ccc(CN3CCN(C)CC3)cc2)cc1Nc1nc(-c2cccnc2)cs1 | 129% (inactive)
C[C@]12CC[C@H]3c4ccc(O)cc4CC[C@H]3[C@@H]1CCC2=O | 36.6% (active)
O=C(NCC1(c2nc(-c3ccccc3)cs2)CCOCC1)c1cccc(-c2noc(C(F)(F)F)n2)c1 | 158% (inactive)

same assay, conditions: patient-derived ovarian cancer cells, CellTiter-Glo viability, 144 h; at 5 µM; OCI-C5x cells; without rucaparib; stronger effect = lower value

Compound | viability
CCOC(=O)NCCCC(=O)NCCc1ccccc1 | 109% (inactive)
C[C@@]1(c2nc3c(C(N)=O)cccc3[nH]2)CCCN1 | 108% (inactive)
Cc1ccc(NC(=O)c2ccc(CN3CCN(C)CC3)cc2)cc1Nc1nc(-c2cccnc2)cs1 | 138% (inactive)
C[C@]12CC[C@H]3c4ccc(O)cc4CC[C@H]3[C@@H]1CCC2=O | 23.7% (active)
O=C(NCC1(c2nc(-c3ccccc3)cs2)CCOCC1)c1cccc(-c2noc(C(F)(F)F)n2)c1 | 127% (inactive)
